High-throughput results (PubChem BioAssay)
SUMO HTRF inh = inhibitors of in vitro SUMOylation cascade, primary screen, biochemical, HTRF, uHTS | 290,000 tested, 0.36% active | SUMO-conjugating enzyme UBC9 (Homo sapiens), P63279 | AID 2006, 2009 | inhibition, % at 35 µM | HTRF SUMOylation assay, SAE1/SAE2 + UBC9; in the data active = inhibition above about 50%, passing the limit was not always enough; inconclusive = no clear call, values can overlap the other calls
PABP polyA inh = PABP poly(A) RNA binding inhibitors, primary screen, biochemical, fluorescence polarization, uHTS; Polyadenylate-binding protein 1 (Homo sapiens), P11940; inhibition, % at 35 µM; 290,000 tested, 1% active; AID 2014, 2009;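 also: calls also rest on retests at 20 µM and on dose response follow-up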
ALR inh = inhibitors of human ALR sulfhydryl oxidase, primary screen, biochemical, H2O2 detection, HRP-luminol luminescence, single point | FAD-linked sulfhydryl oxidase ALR (Homo sapiens), P55789 | purified ALR, DTT oxidation | inhibition, % (no concentration beside the values) | 290,000 tested, 3.8% active | AID 485317, 2010;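 active = mean replicate inhibition above about 79%, with every replicate also reaching it, limit read from the data; inconclusive = only one of the two criteria met; inactive = mean below limit and not every replicate reaching it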
Target sequence (P55789 whole entry, looked up): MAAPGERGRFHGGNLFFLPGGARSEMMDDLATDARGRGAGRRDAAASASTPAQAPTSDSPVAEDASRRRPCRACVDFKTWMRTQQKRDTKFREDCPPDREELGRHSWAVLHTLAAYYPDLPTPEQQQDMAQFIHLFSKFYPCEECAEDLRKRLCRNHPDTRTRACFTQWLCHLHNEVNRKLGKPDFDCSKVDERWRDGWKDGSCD
eIF4H inh = human eIF4H binding inhibitors, primary screen, translation initiation inhibitor project, biochemical, uHTS, fluorescence polarization | AID 2012, 2009 | Eukaryotic translation initiation factor 4H (Homo sapiens), Q15056 | eIF4H fluorescence polarization binding assay | 290,000 tested, 0.94% active | inhibition, % at 35 µM;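 also: calls also rest on retests at 20 µM and on dose response follow-up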
MLLE-PAM2 inh = inhibitors of PABP1 MLLE–PAM2 peptide binding, primary screen, biochemical, fluorescence polarization, FITC-PAM2, GST-MLLE; 360,000 tested, 0.36% active; inhibition, % at 20 µM; AID 588489, 2011; Polyadenylate-binding protein 1 (Homo sapiens), P11940; in the data active = inhibition above about 35%, passing the limit was not always enough;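 also: plate controls were DMSO wells with GST-MLLE for no effect and wells lacking GST-MLLE protein for full effect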
Efflux pump inh = inhibitors of Candida efflux pumps in yeast, primary screen, S. cerevisiae, Nile Red, multiplex; S. cerevisiae Candida pump triplex; inhibition, % at 10 µM; 330,000 tested, 0.44% active;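 active = plate passing quality check with inhibition over a set limit, or well fluorescence over plate mean plus 4 SD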;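 also: Nile Red retained in pooled yeast measured as flow cytometry median fluorescence; 0% = buffer negative control and 100% = Enniatin B positive control; higher means more Nile Red kept so more efflux inhibition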
Numbers without * were called inactive; ? = inconclusive; . = not tested or not shown. Compounds with a hit are over-represented: about 4.7% of the library has one in this group of screens. Unless noted, no rule for the calls is given here.

SMILES	SUMO HTRF inh	PABP polyA inh	ALR inh	eIF4H inh	MLLE-PAM2 inh	Efflux pump inh
Cc1occc1-c1nnc(SCC(=O)c2cc3ccccc3oc2=O)o1	34	34	98*	60*	15	0
COC(=O)Cc1c(C)nc2nc(NCc3cccc([N+](=O)[O-])c3)[nH]n2c1=O	22	-8	89*	-5	6	0
CC(C)(C)c1nnc(NS(=O)(=O)c2cc(Cl)ccc2Cl)s1	20	-4	5	-11	23	0
CC(=O)c1c(C)[nH]c(C(=O)OC(C)C(=O)NC2CCCCC2)c1C (configuration not stated)	.	.	.	.	0	.
CC1CCN(C(=O)c2ccc3c(c2)NC(=O)/C(=C/c2ccccc2)S3)CC1	.	.	-37	.	8	0
O=C(Nc1ccc(F)cc1)Nc1ccc([N+](=O)[O-])cn1	8	75*	0	3.0*	8	0
CCc1ccc(NC(=O)CSc2nc(=O)n(CCCN3CCOCC3)c3c2CCC3)cc1	.	.	98*	.	2	0
CCc1c(O)nc(SCC(=O)N2CCc3cc(OC)c(OC)cc3[C@@H]2C)[nH]c1=O	17	-5	99*	0	43*	0
Cc1ccc2nc(N3C(=O)CNC3=S)sc2c1	-2	-2	93*	10	-10	0
Cc1ccc(C(=O)N/C(=C\c2cn(C)c3ccccc23)C(=O)NCCCN2CCOCC2)cc1	4	-7	12	-5	-12	0
Cc1ccc2nc3c(cc(C#N)c(=O)n3CCN3CCOCC3)c(=O)n2c1	38	56	.	28	.	.
CC1CCCCC1NC(=O)COC(=O)c1c2c(nc3ccccc13)/C(=C/c1ccco1)CC2 (configuration not stated)	65*	-8	-5	88	-22	0
CCOc1ccc(CC(=O)N2CCN=C2SC)cc1	-8	58*	-4	-5	-3	0
CCC(C)Nc1ccc(NC(C)CC)cc1 (configuration not stated)	.	.	99*	.	1	0
CC(NC(=O)C(=O)N1CCCCC1)C(c1cccs1)N1CCN(c2ccc(F)cc2)CC1 (configuration not stated)	-5	-10	98*	7	3	0
Cc1ccc(NC(=O)CN(C)C(=O)Cn2c(=O)oc3ccccc32)cc1	.	.	-6	.	-9	0
CCn1c(CC(=O)Nc2ccccc2OC)nnc1SCC(=O)Nc1ccccc1F	3	7	93*	1	-11	0
N#CC(C(=O)Nc1ccccc1)=C1Nc2ccccc2N1	5	4	86*	-1	-7	0
CCc1nnc(NC(=O)CSc2sc3c(O)cc(=O)[nH]c3c2C#N)s1	34	76*	98*	90*	-27	0
COc1ccc(NC(=O)CCSCCC(=O)Nc2ccc(OC)cc2OC)c(OC)c1	-1	-10	97*	-3	7	1
O=C(NCC(c1ccco1)N1CCc2ccccc21)c1ccccc1Cl (configuration not stated)	.	.	98*	.	-2	0
CCOc1ccc(C(=O)NCC(=O)NCC(c2ccco2)N2CCCCC2)cc1 (configuration not stated)	.	.	-2	.	8	0
COc1cc(Cl)c(C)cc1NC(=O)COC(=O)c1cc[n+]([O-])cc1	2	2	-1	-10	-11	0
COc1cccc(NC(=O)c2cccc(Cl)c2)c1	.	.	.	.	-16	0
Nc1nc(-c2ccc(Cl)cc2)nn1C(=O)c1cccs1	-12	51*	1	?	2	0
SMILES	SUMO HTRF inh	PABP polyA inh	ALR inh	eIF4H inh	MLLE-PAM2 inh	Efflux pump inh
COc1ccc(NC(=O)C2CCCN2S(=O)(=O)c2ccc3c(c2)CC(C)N3C(C)=O)cc1OC (configuration not stated)	1	6	-15	2	-6	0
CC(OC(=O)Cc1c[nH]c2ccccc12)C(=O)Nc1ccccc1F (configuration not stated)	.	.	6	.	-1	0
Cc1cc(C)c(/C=N/NC(=O)c2nnn(-c3nonc3N)c2CN2CCC(C)CC2)c(C)c1	-41	3	0	-8	-7	0
Cc1nn(-c2cccc(Cl)c2)c2nc(-c3ccco3)cc(C(=O)O)c12	41	98*	20	80*	21	0
COc1ccc(-c2ccc(SCC(=O)Nc3cccc(C(C)=O)c3)nn2)cc1OC	16	-7	85*	2	1	0
O=C(CSc1nc2c(c(=O)n1-c1ccc(Cl)cc1)SCC2)Nc1nccs1	5	0	-27	-1	15	0
Cc1ccc(S(=O)(=O)N(C)C)cc1NC(=O)COC(=O)c1ccc2c(c1)OCO2	-4	-2	-6	-4	-16	0
NC(=O)c1sc2nc3c(c(-c4ccco4)c2c1N)CCCC3	-12	12	0	10	18	0
COc1ccc(-c2nc(NC(=O)CSCCO)sc2C)cc1	4	1	98*	-1	-19	0
CC(=O)Nc1ccc(OCC(=O)N2CCC(Cc3ccccc3)CC2)cc1	17	-8	-10	-6	-10	0
COc1ccc(NC(=O)CSCC(=O)N2CCCc3ccccc32)cc1	.	.	90*	.	-13	0
Cc1ccc(NC(=O)C2CCN(S(=O)(=O)c3cccc4cccnc34)CC2)nc1	17	5	95*	1	11	0
CCN(C(=O)CCS(=O)(=O)c1ccc2c(c1)oc(=O)n2C)c1ccc(OC)cc1	5	4	-8	4	10	0
Cc1cccc(C)c1NC(=O)c1nc(S(=O)(=O)Cc2ccccc2)ncc1Cl	28	-4	97*	2	12	0
COc1cc(O)cc2cc3c(c(O)c12)C(=O)CC(C)(O)O3 (configuration not stated)	44	62*	51	72*	45*	0
Cc1cccc(NC(=O)Nc2ccc(S(=O)(=O)Nc3onc(C)c3C)cc2)c1	.	.	50	.	8	0
COc1cccc(C(=O)CSc2nccn2C)c1	-1	12	15	4	33	0
CCn1c(=S)sc2c(=O)n(-c3ccccc3)c(=S)[nH]c21	0	0	0	-16	5	0
O=C(O)C(C1CCCCC1)C1(O)CCCC1 (configuration not stated)	.	.	.	.	-2	.
CN(C)c1ccc(N=Nc2ccccc2C(=O)OCC(=O)NCC2CCCCC2)cc1	-29	-7	1	9	-6	1
CN(C(=O)CSc1nc(O)cc(=O)n1C1CCCC1)c1ccccc1	2	4	98*	-12	0	0
Cn1c(N)c(C(=O)Nc2c(Cl)cccc2Cl)sc1=S	12	6	99*	-11	17	0
COc1ccccc1-c1cc(NC=O)c2ncc(-c3ccc(S(C)(=O)=O)cc3)n2c1	.	.	.	.	-12	.
O=C1c2nc3cc(-c4ccco4)[nH]n3c(=O)c2CN1C1CCCCC1	51	65*	13	50*	12	0
Cc1ccc(S(=O)(=O)Nc2ccc(O)c3ccccc23)c(C)c1	18	16	95*	-3	19	0
Cc1nn(C)cc1S(=O)(=O)Nc1ncccn1	4	4	-6	1	-1	0
Oc1cc(NCc2ccc(F)cc2)cc2cccnc12	.	.	22	.	22	0
O=C(O)c1ccc(N(c2ccccc2)c2ccccc2)cc1	39	4	99*	5	9	0
CCOc1ccc(C(Nc2ccc(C)cc2)P2(=O)OCC(C)(C)CO2)cc1 (configuration not stated)	15	36*	51	98*	5	0
O=C(OCC(=O)N1CCc2ccccc21)[C@@H]1CC(O)CN1S(=O)(=O)c1ccccc1[N+](=O)[O-] (some centres not stated)	.	.	9	.	1	0
